Experimental data taken from the supplement of paper PMC11732987, “Enantioselective OTUD7B fragment discovery through chemoproteomics screening and high-throughput optimisation” (Communications Chemistry, 2025).

Key:
Experiment in all cases: log2 ratio of Biotin-Ahx-Ub-VS probe labelling (fragment/DMSO); higher = less target engagement (more negative = stronger competition), active = hit call of the paper (q ≤ 0.05, log2 ratio ≤ -1)
Settings in all cases: compound concentration: 200 uM; treatment time: 3 h
USP34 = USP34 (UniProt Q70CQ2)
How it was run: (§1)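 Labelling with Biotin-Ahx-Ub-VS (0.5 µM final, 1 h) followed a 3 h triplicate treatment of HEK293T lysate (495 µg per sample, Tris/CHAPS/IGEPAL buffer with protease inhibitors) with fragment at 200 µM or vehicle. Labelled DUBs were NeutrAvidin-enriched, digested with LysC and trypsin, and run by diaPASEF LC-MS/MS. The values, average log2 fragment/vehicle ratios by unpaired t-test, come from global-median-normalised Spectronaut label-free quantities. Proteins with ≥2 unique peptides were used.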

USP36 = target: T1, USP36 (UniProt Q9P275)
T1 sequence (whole entry): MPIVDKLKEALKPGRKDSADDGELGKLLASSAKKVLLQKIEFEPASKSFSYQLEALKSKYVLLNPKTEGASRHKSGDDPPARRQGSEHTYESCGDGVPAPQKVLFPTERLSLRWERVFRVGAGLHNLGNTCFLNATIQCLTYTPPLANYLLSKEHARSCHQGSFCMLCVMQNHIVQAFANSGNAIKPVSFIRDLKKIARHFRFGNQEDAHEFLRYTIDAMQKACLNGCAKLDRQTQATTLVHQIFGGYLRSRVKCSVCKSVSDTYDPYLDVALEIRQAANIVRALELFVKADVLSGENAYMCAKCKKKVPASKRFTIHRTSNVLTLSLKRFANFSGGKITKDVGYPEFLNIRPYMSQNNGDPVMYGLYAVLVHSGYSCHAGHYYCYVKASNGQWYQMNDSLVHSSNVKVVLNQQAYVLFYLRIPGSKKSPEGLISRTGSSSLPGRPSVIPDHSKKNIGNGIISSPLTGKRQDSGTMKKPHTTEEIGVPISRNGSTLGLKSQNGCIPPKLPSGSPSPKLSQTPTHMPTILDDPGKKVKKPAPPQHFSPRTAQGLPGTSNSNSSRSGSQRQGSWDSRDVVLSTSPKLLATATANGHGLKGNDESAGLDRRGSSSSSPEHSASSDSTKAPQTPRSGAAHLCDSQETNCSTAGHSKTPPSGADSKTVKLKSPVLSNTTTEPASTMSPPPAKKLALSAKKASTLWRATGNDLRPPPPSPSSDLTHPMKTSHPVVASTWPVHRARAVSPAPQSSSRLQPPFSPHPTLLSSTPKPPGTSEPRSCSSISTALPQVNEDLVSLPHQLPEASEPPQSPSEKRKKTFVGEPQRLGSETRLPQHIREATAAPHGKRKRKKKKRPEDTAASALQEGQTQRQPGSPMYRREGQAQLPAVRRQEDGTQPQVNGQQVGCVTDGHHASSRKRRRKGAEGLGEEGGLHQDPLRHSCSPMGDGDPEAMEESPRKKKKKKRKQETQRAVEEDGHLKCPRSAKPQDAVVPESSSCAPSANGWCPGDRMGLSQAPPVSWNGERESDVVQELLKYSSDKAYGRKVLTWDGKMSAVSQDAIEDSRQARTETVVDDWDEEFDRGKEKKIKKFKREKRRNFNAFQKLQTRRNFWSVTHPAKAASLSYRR
How it was run: as §1

USP38 = target: T2, USP38 (UniProt Q8NB14)
T2 sequence (whole entry): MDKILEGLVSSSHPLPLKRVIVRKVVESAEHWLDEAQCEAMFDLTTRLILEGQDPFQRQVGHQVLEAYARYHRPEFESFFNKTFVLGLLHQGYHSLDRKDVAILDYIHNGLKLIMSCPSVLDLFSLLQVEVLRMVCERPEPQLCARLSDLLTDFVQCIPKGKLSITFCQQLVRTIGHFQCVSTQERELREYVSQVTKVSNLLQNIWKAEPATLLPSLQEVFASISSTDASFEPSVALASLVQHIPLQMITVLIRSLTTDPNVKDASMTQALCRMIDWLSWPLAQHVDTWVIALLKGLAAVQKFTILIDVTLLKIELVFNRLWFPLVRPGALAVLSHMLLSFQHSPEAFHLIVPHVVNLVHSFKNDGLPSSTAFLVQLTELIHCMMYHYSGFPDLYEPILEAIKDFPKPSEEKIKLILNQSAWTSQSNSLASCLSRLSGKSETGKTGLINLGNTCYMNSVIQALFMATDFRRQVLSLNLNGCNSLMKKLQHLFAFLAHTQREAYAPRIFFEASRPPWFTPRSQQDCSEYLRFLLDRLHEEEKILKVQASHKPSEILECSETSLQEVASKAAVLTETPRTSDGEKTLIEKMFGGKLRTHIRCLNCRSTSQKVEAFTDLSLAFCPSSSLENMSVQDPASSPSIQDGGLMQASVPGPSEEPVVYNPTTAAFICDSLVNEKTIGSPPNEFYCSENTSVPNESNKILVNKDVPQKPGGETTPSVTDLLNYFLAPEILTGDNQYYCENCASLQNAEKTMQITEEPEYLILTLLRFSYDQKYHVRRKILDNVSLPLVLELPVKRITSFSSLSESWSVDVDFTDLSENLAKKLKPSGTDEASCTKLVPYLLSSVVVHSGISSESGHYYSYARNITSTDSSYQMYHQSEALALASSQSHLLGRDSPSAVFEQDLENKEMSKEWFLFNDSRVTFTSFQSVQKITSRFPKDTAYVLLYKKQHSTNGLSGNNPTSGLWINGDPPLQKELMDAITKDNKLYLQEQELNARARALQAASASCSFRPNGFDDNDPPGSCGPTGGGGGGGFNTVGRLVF
How it was run: as §1

USP39 = target: T3, USP39 (UniProt Q53GS9)
T3 sequence (whole entry): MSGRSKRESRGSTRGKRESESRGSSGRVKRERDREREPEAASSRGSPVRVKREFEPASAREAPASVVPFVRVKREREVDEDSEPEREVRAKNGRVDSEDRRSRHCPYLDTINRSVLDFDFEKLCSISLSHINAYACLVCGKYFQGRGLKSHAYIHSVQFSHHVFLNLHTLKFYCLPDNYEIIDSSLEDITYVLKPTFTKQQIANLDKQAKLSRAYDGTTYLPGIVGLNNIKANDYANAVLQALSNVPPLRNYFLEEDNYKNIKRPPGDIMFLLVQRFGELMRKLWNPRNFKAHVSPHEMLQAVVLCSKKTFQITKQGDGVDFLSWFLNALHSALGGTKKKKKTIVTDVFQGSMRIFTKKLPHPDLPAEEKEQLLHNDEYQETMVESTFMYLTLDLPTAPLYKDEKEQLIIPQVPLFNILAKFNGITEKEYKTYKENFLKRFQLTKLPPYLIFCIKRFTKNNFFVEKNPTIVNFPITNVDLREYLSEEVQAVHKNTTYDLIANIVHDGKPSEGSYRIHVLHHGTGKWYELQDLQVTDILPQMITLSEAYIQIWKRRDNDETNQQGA
How it was run: as §1

USP4 = target: T4, USP4 (UniProt Q13107)
T4 sequence (whole entry): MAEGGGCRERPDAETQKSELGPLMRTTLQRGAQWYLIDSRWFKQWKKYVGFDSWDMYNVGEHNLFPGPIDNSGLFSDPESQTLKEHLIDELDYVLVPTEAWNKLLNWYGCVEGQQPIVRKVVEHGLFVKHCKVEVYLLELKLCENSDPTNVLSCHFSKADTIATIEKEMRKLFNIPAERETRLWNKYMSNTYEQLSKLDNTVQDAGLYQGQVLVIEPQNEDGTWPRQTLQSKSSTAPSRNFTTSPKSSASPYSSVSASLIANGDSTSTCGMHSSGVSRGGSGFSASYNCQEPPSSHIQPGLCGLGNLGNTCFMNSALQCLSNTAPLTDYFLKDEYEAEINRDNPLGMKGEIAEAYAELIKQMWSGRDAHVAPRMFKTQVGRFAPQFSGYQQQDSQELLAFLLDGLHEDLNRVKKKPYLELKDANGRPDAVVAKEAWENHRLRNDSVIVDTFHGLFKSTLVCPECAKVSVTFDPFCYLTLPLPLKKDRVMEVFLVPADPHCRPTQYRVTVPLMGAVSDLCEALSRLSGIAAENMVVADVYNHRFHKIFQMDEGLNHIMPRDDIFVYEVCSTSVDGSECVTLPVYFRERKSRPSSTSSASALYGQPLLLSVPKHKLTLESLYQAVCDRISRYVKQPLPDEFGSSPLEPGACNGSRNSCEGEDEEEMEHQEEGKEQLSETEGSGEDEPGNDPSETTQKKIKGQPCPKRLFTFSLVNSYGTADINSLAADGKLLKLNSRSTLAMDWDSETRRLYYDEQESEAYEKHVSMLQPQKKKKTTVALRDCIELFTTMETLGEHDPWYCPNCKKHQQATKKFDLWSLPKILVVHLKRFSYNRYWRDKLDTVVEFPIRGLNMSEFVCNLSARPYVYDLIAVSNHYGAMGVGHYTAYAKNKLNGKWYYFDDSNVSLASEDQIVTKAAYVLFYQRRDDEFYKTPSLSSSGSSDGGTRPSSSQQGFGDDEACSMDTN
How it was run: as §1

Measured: log2 ratio of Biotin-Ahx-Ub-VS probe labelling

Sequence of USP34 (Q70CQ2 whole entry, the tested form may be a part): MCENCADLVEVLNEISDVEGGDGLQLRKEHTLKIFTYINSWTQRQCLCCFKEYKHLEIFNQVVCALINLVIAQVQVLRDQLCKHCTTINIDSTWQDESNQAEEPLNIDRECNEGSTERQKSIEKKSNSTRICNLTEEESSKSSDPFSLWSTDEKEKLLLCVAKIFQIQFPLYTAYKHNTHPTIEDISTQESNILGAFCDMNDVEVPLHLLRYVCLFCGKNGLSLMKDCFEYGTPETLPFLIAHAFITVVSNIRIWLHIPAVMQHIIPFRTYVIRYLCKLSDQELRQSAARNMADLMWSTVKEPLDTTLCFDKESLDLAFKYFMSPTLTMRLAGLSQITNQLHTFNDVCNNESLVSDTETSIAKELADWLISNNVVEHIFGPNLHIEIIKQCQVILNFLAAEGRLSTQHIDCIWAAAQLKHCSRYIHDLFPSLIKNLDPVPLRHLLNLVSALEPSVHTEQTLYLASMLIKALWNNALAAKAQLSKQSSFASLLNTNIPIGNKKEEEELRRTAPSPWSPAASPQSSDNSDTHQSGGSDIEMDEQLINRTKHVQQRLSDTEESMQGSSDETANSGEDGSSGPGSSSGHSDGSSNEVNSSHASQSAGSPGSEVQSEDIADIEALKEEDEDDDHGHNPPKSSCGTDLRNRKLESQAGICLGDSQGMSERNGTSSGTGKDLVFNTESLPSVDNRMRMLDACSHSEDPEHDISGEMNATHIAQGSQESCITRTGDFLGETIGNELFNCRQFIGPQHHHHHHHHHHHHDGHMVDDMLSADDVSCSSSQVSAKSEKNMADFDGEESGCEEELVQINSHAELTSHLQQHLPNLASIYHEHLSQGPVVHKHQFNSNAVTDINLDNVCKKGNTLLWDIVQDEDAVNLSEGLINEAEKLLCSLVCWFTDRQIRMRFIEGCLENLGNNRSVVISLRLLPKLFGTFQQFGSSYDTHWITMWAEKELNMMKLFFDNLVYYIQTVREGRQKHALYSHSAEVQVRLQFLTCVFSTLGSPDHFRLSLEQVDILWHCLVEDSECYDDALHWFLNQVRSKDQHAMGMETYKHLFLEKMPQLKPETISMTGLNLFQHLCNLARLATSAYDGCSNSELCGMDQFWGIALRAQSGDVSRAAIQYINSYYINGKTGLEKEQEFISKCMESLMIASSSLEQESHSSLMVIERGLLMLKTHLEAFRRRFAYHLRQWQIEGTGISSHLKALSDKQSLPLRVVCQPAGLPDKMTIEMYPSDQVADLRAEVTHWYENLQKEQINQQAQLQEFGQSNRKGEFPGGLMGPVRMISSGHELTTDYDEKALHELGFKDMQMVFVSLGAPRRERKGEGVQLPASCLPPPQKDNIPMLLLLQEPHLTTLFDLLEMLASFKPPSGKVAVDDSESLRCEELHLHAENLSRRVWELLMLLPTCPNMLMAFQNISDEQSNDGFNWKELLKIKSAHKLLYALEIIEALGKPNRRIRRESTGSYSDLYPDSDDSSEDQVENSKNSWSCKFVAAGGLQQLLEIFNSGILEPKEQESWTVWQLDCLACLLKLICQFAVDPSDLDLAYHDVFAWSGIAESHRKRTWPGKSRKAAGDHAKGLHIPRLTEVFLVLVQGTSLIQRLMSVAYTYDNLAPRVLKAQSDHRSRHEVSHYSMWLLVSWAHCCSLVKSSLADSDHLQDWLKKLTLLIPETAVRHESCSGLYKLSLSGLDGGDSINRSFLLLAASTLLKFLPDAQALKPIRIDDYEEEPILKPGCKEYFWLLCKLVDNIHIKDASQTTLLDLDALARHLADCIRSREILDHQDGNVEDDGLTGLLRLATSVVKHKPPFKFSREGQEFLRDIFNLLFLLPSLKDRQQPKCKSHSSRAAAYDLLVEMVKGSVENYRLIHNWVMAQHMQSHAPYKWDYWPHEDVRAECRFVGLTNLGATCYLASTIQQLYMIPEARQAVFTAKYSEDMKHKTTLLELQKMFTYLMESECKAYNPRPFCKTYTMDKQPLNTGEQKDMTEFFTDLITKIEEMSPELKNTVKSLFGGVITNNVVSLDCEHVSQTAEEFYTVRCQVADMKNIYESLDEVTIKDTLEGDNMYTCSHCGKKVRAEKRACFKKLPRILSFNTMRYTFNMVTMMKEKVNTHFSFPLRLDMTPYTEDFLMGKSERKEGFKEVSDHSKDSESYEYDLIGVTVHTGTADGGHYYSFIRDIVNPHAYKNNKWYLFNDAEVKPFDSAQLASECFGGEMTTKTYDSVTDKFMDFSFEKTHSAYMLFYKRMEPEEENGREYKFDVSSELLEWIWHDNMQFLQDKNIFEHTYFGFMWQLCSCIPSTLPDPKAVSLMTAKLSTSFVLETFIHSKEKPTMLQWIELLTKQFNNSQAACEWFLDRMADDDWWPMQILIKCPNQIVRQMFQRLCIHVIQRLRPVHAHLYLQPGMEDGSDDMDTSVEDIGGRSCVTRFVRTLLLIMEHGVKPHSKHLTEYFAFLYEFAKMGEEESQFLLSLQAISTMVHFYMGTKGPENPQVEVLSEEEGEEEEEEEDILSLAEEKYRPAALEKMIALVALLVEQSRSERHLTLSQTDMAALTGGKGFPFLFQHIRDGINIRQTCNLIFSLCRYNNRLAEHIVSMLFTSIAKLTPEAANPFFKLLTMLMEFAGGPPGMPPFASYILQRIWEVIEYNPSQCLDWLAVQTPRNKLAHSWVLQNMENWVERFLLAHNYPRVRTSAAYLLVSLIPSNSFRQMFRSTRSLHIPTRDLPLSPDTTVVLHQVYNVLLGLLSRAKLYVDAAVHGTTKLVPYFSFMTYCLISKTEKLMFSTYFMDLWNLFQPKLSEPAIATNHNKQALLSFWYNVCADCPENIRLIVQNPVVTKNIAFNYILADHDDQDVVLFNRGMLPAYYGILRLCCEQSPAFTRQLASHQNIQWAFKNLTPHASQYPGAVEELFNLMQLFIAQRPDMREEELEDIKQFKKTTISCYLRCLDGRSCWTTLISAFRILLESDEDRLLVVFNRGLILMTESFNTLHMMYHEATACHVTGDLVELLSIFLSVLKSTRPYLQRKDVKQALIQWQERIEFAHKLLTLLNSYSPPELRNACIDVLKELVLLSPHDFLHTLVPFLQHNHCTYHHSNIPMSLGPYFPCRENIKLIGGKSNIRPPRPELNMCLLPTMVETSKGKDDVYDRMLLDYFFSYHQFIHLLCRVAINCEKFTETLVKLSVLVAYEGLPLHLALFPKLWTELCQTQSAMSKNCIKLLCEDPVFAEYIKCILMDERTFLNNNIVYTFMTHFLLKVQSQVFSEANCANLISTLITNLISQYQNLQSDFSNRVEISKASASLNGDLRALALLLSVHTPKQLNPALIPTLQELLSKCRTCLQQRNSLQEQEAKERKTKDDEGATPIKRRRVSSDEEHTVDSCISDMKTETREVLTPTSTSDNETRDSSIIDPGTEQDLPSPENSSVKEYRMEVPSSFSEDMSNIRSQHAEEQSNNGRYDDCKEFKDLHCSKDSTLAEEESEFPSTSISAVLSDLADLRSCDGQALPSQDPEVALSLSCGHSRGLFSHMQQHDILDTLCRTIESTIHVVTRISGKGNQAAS

O=C(CCl)Nc1ccc(F)cc1F
inactive: USP34 -0.242 | USP36 -0.306 | USP38 0.102 | USP39 0.37 | USP4 -0.0254
